Compounds with a hit are over-represented: about 6% of the library has one in this group of screens.
D1 ag: human D1 receptor agonism; HEK293 T-REx D1 cells, calcium flux, agonist mode; activation, % at 2 µM; AID 504660; 360,000 compounds, 1% hits; in the data active = activation above about 30%
Target sequence (P21728 whole entry, looked up): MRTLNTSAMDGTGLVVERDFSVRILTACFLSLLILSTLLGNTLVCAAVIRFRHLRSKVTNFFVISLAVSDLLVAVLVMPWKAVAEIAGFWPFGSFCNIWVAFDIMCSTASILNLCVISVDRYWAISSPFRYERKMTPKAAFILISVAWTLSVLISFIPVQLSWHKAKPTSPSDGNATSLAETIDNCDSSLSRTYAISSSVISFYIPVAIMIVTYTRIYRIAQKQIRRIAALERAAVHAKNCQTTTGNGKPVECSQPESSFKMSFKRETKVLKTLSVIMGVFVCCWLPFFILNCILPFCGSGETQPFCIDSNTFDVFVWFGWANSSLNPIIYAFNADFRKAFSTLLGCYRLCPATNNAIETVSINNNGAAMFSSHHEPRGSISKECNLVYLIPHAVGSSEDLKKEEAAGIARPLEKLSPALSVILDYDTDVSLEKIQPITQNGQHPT
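Tetracycline-induced HEK293 TREx D1 cells, force-coupled to calcium signalling, were dye-loaded with a no-wash calcium kit. Compound was pin-added after a 10 s baseline. Fluorescence was read kinetically at 1 cycle/s for 180 s, with calcium rises flagged as agonism.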
D1 antag: blocks dopamine activation of the human D1 receptor. HEK293 TREx D1 cells, calcium flux, dopamine EC80; stronger effect = lower value. activity change, negative = inhibition, % at 10 µM. 360,000 compounds, 3.2% hits; in the data active = activity change below about -30%
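Compound effects on dopamine-evoked calcium signalling were measured in tetracycline-induced HEK293 Trex D1 cells. Dopamine at EC80 followed a 180 s compound pre-read, and fluorescence was tracked kinetically for 180 s more.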
D1 PAM: enhances dopamine response at the human D1 receptor; 360,000 compounds, 0.036% hits; AID 504651; P21728; potentiation, % at 10 µM; HEK293 TREx D1 cells, calcium flux, dopamine EC20 potentiation; in the data active = potentiation above about 30%
DRD3 antagonist: antagonists of human D3 dopamine receptor; P35462; D3R cells, DiscoveRx beta-arrestin luminescence, antagonist mode; stronger effect = lower value; max response, negative = inhibition, %; 360,000 compounds, 2.5% hits; in the data active = max response below about -50%
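Cells plated overnight at 1500 cells/well, then exposed to library compounds with dopamine controls for 90 minutes at 37 degrees C. DiscoveRx reagent added for 30–60 minutes at room temperature; luminescence read, quantitative HTS format.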
D3 ag: agonists of human D3 dopamine receptor. D3R DiscoveRx beta-arrestin cells, luminescence, 90 min. max activation, %. 410,000 compounds, 0.58% hits; in the data active = max activation above about 30%
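Cells at 1500/well, incubated overnight, then treated with pinned compounds (dopamine as control) for 90 min at 37 degrees C. DiscoveRx reagent added for 30 - 60 minutes at room temperature; luminescence read.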
Hits are given with their value; i = inactive; ? = inconclusive; nt = no result shown; ! = not active in a repeat.

SMILES	D1 ag	D1 antag	D1 PAM	DRD3 antagonist	D3 ag
CC(Oc1ccccc1)C(=O)Nc1ccc(NC(=O)c2ccccc2)cc1 (configuration not stated)	i	i	i	?	i
CCn1c(=O)c2cc(C(=O)NCCc3ccc(OC)c(OC)c3)sc2c2ccccc21	i	i	i	nt	i
O=c1ccn(Cc2ccccc2)c(=O)n1Cc1ccccc1	i	i	i	-50.1	i
CCOC(=O)C1=C(N)n2c(s/c(=C/c3ccco3)c2=O)=C(C(=O)OC)C1c1ccco1 (configuration not stated)	50.3	i	i	i	i
CC(Oc1ccc(Br)cc1Cl)C(=O)Nc1ccncc1 (configuration not stated)	i	-34.5	i	i	i
COc1ccc(NC(=O)CSc2nnc(Cc3cccn3C)n2CCc2ccccc2)c(OC)c1	i	i	i	i	i
CCc1cccc(C)c1NC(=O)Cn1nnc(-c2nc(-c3ccccc3F)no2)c1N	i	i	i	nt	i
CO/N=C(\C(=O)N[C@@H]1C(=O)N2C(C(=O)O)=C(CSc3nc(C)c(CC(=O)O)s3)CS[C@H]12)c1csc(N)n1	nt	nt	nt	nt	i
O=C(c1cc2ccccc2cc1OCC(O)CN1CCCCC1)N1CCCCC1 (configuration not stated)	i	i	i	-85	i
CC(=O)c1c(C(=O)O)[nH]c(C(=O)O)c1C	i	i	i	i	i
CCOc1ccc(NC(=O)C2(c3cccs3)CCOCC2)cc1	i	nt	i	nt	i
CCN1C(=NCCc2ccccn2)N[C@@H](c2cccc(C(F)(F)F)c2)C(C(=O)OC)=C1C	i	i	i	-53	i
CCOC(=O)C1CCCN(Cc2cc(=O)oc3cc(C)ccc23)C1 (configuration not stated)	i	-41	i	i	i
Cc1[nH]n2c(=O)cc(-c3ccc([N+](=O)[O-])cc3)nc2c1-c1ccccc1	nt	nt	nt	-81	i
CCc1ccc([C@@H]2CC=C(C(=O)O)[C@H](c3ccccc3)N2S(=O)(=O)c2ccc(C)cc2)cc1	i	i	i	?	i
COc1ccc(C2c3cccn3CCN2S(=O)(=O)c2ccc([N+](=O)[O-])cc2)cc1 (configuration not stated)	i	nt	i	nt	i
NC(=O)C[C@@H](N)C(=O)O	nt	nt	nt	nt	i
CCCCCCCCCCCCOC(=O)C[N+](C)(C)C	43.5	-34.6	i	i	i
CCOc1ccc(Br)cc1C1C(C(=O)Nc2ccccc2OC)=C(C)Nc2nnnn21 (configuration not stated)	i	i	i	nt	i
CCc1ccccc1NC(=O)C(=O)NCCc1sc(-c2cccc(F)c2)nc1C	i	i	i	nt	i
Cc1ccc(Nc2nc(N)nc(COC(=O)C3=COCCO3)n2)cc1	i	i	i	i	i
COc1ccc(CNC(=O)C2=CC(c3ccc(C)cc3)=NS(=O)(=O)N2C)cc1	i	-33.9	i	i	i
COc1ccc(N=Nc2[nH]c3ccc(C)cc3c2O)cc1	i	i	i	i	i
CC(=O)O[C@]1(C(C)=O)CC[C@H]2[C@@H]3C=C(Cl)C4=CC(=O)[C@@H]5C[C@@H]5[C@]4(C)[C@H]3CC[C@@]21C	i	nt	i	-85!	i
COC(=O)Cn1c(CCS(=O)(=O)c2ccc(C)cc2)nc2ccccc21	i	i	i	-101	i
SMILES	D1 ag	D1 antag	D1 PAM	DRD3 antagonist	D3 ag
COc1ccc(CNC(=O)c2ccc3c(c2)N(C)C(=O)C2CCCCN32)cc1OC (configuration not stated)	i	i	i	nt	i
Cc1nc(N2CCN(Cc3ccccc3)CC2)nc2c1C(=O)CC(C)C2 (configuration not stated)	i	i	i	-60	i
C=CCn1c(=O)c2c(nc3n2CC(C)CN3c2cccc(OC)c2)n(C)c1=O (configuration not stated)	i	i	nt	-69	i
Cc1ccc(C)c(N2CCN(C(=O)c3cc4c(=O)oc5ccccc5c4s3)CC2)c1	i	i	i	nt	i
O=C(Nc1ccccc1)N(Cc1cccs1)c1ccc(Cl)cc1	i	i	i	nt	i
COC(=O)C1=C(C)N(Cc2ccccc2)C(=NCCc2ccccn2)N[C@H]1c1cccc(C(F)(F)F)c1	34	i	i	i	i

Screening data from PubChem BioAssay.
